Among the data in PubChem BioAssay (NCI) are growth values, retold here.

This is part of a sample that, as a whole, favours compounds with a hit. Of some 83,000 tested, about 20% had one in any assay.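 Percent growth is the endpoint: 0 to 100 indicates growth inhibition (40 means 60% inhibition), 0 means no net growth, and negative values indicate cell death.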 A number with no mark means an inactive call. Activity calls are given as the source filed them. The calls were made as follows: active = growth percent below 10; inactive = the rest.

This test relates to U251 CNS. Briefly: NCI-60 one-dose screen, 48 h (100 = growth as untreated, 0 = no growth, -100 = all killed). The following applies: 10 µM unless noted.
As to `Clc1ccc([I+]c2ccc(Cl)cc2Cl)c(Cl)c1`, the growth was 6.72% (active). Turning to `Cc1ccc(C2=NN(c3ccc(S(N)(=O)=O)cc3)C(c3cn(-c4ccccc4)nc3-c3ccccc3)C2)cc1` (stereo not drawn), the growth is 77.4%. The same measure for `N#CC1=C(N)OC2=C(C(=O)CCC2)C1c1ccco1` (stereo not drawn): 99.3%; for `COC1=CC(c2ccc[nH]2)=N/C1=C\c1[nH]c(C)c(C(=O)CCCCC(=O)Oc2ccc3c(c2)CCC2C3CC[C@]3(C)[C@@H](O)CC[C@@H]23)c1C` (stereo partly drawn): 52.6%.

`COc1ccc(NC(=O)CSc2nc3ccccc3c(=O)n2Cc2cc(OC)c(OC)c(OC)c2)cc1`: the growth is 97.7%. As to `Nc1c(C(=O)Nc2c(Cl)cccc2Cl)sc2nc3c(cc12)CCCCC3`, the growth is 66.7%. The same measure for `O=C(CN1CCN(c2cc3c(cc2F)c(=O)c(C(=O)O)cn3C2CC2)CC1)Nc1ccc(C(=O)/C=C/c2ccccc2)cc1`: 14.9%; for `COc1cc(/C=C/C(=O)c2ccc(NC(=O)CN3CCN(c4cc5c(cc4F)c(=O)c(C(=O)O)cn5C4CC4)CC3)cc2)cc(OC)c1OC`: -55.8% (active); for `NC(=O)c1c(NC(=O)c2ccc(OCC3CCCO3)cc2)sc2c1CCCC2` (stereo not drawn): 95.2%. The same measure for `COc1ccc(/C=C/C(=O)OCC(=O)NNC(=O)c2ccccc2)cc1OC`: 97%; for `Cc1sc(N=Nc2ccc(N(C)C)cc2)[n+]([O-])c1C`: 99%; for `O=C(/C=C/c1ccccc1)n1c(-c2ccc(Cl)cc2)nc2ccccc21`: -0.388% (active).

As for `COC(=O)[C@H]1[C@H](OC)[C@@H](OC(=O)/C=C/c2ccncc2)CC2CN3CCc4c([nH]c5cc(OC)ccc45)[C@@H]3C[C@@H]21` (stereo partly drawn), the growth was 67.1%.

In the case of `O=C1Nc2ccc(Br)cc2C1=N/C=c1\[nH]c(=O)/c(=C/c2ccc(Cl)cc2)s1`, the growth is 83.7%.

`Nc1c(C(=O)Nc2cccc(C(F)(F)F)c2)sc2nc3c(cc12)CCCCC3`: the growth was -57% (active). The same measure for `COc1cc(/C=C2\C=C(c3ccc(F)cc3)N(Cc3ccccc3)C2=O)cc(OC)c1OC`: 48.8%; for `Clc1nc(Cl)c2ncn(C/C=C/Cn3cnc4c(Cl)nc(Cl)nc43)c2n1`: 57.4%. For `NC(C(=O)O)C(O)c1ccc(OCc2ccccc2)c(OCc2ccccc2)c1` (stereo not drawn), the growth was 91%. The same measure for `Nc1c(C(=O)Nc2ccccc2)sc2nc3c(cc12)CCC3`: 70.9%.

As for `COc1ccc(/C=C/c2cc(N3CCOCC3)c3cc(F)c(F)cc3n2)cc1OC`, the growth was 23.5%.

Take `O=[N+]([O-])c1cccc(-c2cc(-c3cc(Br)ccc3O)[nH]n2)c1`: the growth is 17.9%. The same measure for `COC1=CC(c2ccc[nH]2)=N/C1=C\c1[nH]c(C)c(C(=O)CCC(=O)Oc2ccc3c(c2)CCC2C3CC[C@]3(C)[C@@H](O)CC[C@@H]23)c1C` (stereo partly drawn): -48.4% (active); for `COc1ccc(C2=NN(c3ccc(S(N)(=O)=O)cc3)C(c3cn(-c4ccccc4)nc3-c3ccc(Cl)cc3)C2)cc1` (stereo not drawn): 84.1%. As to `COc1cc(CCn2nnc3c(NCCCCO)ncnc32)cc(OC)c1`, the growth is 99.5%. Regarding `Clc1ccc(-c2nc(-c3ccco3)cn3ccnc23)cc1`, the growth was -51.3% (active).

With `O=C(c1ccncc1)N1N=C(c2ccc(Cl)cc2)CC1c1c[nH]c2ccccc12` (stereo not drawn), the growth is 93.4%. The same measure for `COc1ccc(-c2cn[nH]c2-c2cc(OC)c3c(c2)OCCO3)cc1`: 16.4%.

As for `O=S(=O)(c1ccccc1)n1ccc(-c2ccc3c(c2)CCO3)n1`, the growth was 73.6%. Turning to `COC1=CC(c2ccc[nH]2)=N/C1=C\c1[nH]c(C)c(C(=O)CCCCC(=O)NCc2ccccc2)c1C`, the growth is 10.6%.

`Nc1c(C(=O)Nc2cccc([N+](=O)[O-])c2)sc2nc3c(cc12)C(O)CCC3` (stereo not drawn): the growth is 51.4%. Turning to `COc1cccc(NC(=O)c2sc3nc4c(cc3c2N)CCCC4)c1`, the growth was 19.8%.

For the compound `O=C(Nc1cccc(C(F)(F)F)c1)Nc1ccc(OCc2nnc(-c3ccccc3)o2)c(F)c1`, the growth is 29.5%. The same measure for `CC(=O)Nc1nc(C(=O)N2N=C(C)/C(=C/c3ccc(Cl)cc3)C2=O)cs1`: 101%; for `COc1cc(C(=O)OCCCCCCCCCCC[P+](c2ccccc2)(c2ccccc2)c2ccccc2)ccc1O`: -89.8% (active). `O=C(NCCCN1CCN(CCCNC(=O)C2CCCCC2)CC1)C1CCCCC1`: the growth was 96.9%. As for `COc1cc2c(cc1OC)C1(C)N(CC2)C(=O)OC1(C)C` (stereo not drawn), the growth was 101%.

In the case of `CCCCCc1c(C)[nH]c(/C=c2\[nH]/c(=C3/C=c4ccccc4=N3)cc2OC)c1C`, the growth was -95.1% (active). The same measure for `COc1cc(-c2n[nH]nc2-c2ccc3c(c2)OCCO3)cc(OC)c1OC`: -27.3% (active).
